Compound activity: PubChem BioAssay, National Center for Advancing Translational Sciences (NCATS)
Compounds with a hit are over-represented: about 12% of the library has one in this group of screens.
JMJD2A Tudor: blocks the human JMJD2A Tudor domain. Potency, µM (top dose mostly 114 µM), for inactives: at the highest dose activity change, negative = inhibition, usual class: inhibitors. O75164. AID 504339. actives 4.4% (n = 390,000). AlphaScreen JMJD2A-Tudor / H3K4me3 peptide binding; further: potency means the concentration at half of the fitted maximal effect; on the % scale 0 is the no-effect control and ±100 the full control effect; nearly all actives have a fitted effect of over 50% in size
PLK1 PBD inh: blocks phosphopeptide binding to human PLK1 polo-box domain; P53350; Plk1 PBD binding of FITC phosphopeptide, fluorescence polarization; Potency, µM, without a hit: max response, negative = inhibition, actives largely listed as inhibitors; actives 2.8% (n = 360,000); further: potency means the concentration at half of the fitted maximal effect; series mostly up to about 57 µM; on the % scale 0 is the no-effect control and ±100 the full control effect; nearly all actives have a fitted effect of over 65% in size
BAZ2B block: blocks human BAZ2B. AlphaScreen BAZ2B-H3K14Ac peptide displacement. Potency, µM (series often up to 114 µM), without a hit: top-dose activity change, negative = inhibition, most hits filed as inhibitors. actives 4.4% (n = 360,000). Q9UIF8; further: potency means the concentration at half of the fitted maximal effect; on the % scale 0 is the no-effect control and ±100 the full control effect; nearly all actives have a fitted effect of over 60% in size
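Compounds, titrated to a top concentration of 110 uM, were incubated 30 min at room temperature with preformed BAZ2B/acetyl-K14 H3 peptide complex (50 nM each). Proximity signal was measured by AlphaScreen after 20 min with beads.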
HP1b chromo inh: blocks HP1-beta chromodomain binding to methylated histone tails. Potency, µM (top dose mostly 114 µM), inactives show top-dose activity change, negative = inhibition, most hits filed as inhibitors. AlphaScreen HP1-beta / biotin-H3K9me3 peptide binding. actives 0.56% (n = 390,000). P83916; further: potency means the concentration at half of the fitted maximal effect; nearly all actives have a fitted effect of over 70% in size
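AlphaScreen: HP1-beta (50 nM) preformed 30 min with biotin-H3(1-18)K9me3 peptide (50 nM) in PBS pH 7.4, 0.01% Tween-20. Compound added for 30 min at RT, then streptavidin donor/nickel chelate acceptor beads (10 ug/mL) for 30 min.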
G9a block: blocks human histone lysine methyltransferase G9a; Q96KQ7; G9a H3K9 monomethylation, AlphaScreen, 2 h; Potency, µM (top dose mostly 102 µM), inactives show at the top dose activity, negative = inhibition, usual class: inhibitors; actives 8.8% (n = 350,000); further: potency means the concentration at half of the fitted maximal effect; on the % scale 0 is the no-effect control and ±100 the full control effect; nearly all actives have a fitted effect of over 75% in size
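G9a (20 nM) was preincubated 15 min with compound, then reacted 2 h at room temperature with 500 nM biotin-H3K9 peptide and 20 µM SAM. Monomethyl-H3K9 detected by AlphaScreen using anti-H3K9me1 antibody.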
PI5P4K alpha inh: inhibitors of human PI5P4K alpha | P48426 | PI5P4Kalpha enzyme, ADP-Glo luminescence, 60 min; hits give low values | max response, % | actives 1.2% (n = 330,000) | AID 652105; active means max response of -50% or lower; inconclusive means between -30% and -50%; inactive means -30% or higher; further: value at the top dose of about 77 µM; on the % scale 0 is the no-effect control and ±100 the full control effect
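ADP-Glo luminescence end-point after a 60 min room-temperature kinase reaction. PI5P4Kalpha and substrate in HEPES pH 7.4 buffer with EGTA, 0.1% CHAPS and 5% DMSO; ATP at 5 microM final.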
* marks the source's active call; other numbers are inactive results; u = inconclusive; x = no result given; [ ] = another dose, or the depositor's remark. Unless noted, the call rests on the fitted dose curve; in most records, active means well fitted curve in the direction sought with a large enough effect; inconclusive means small, poorly fitted or top-dose-only effect, or another doubt; inactive means no such curve, though single readings can be large; an effect the other way counts as inactive or inconclusive.

SMILES	JMJD2A Tudor	PLK1 PBD inh	BAZ2B block	HP1b chromo inh	G9a block	PI5P4K alpha inh
CS(=O)(=O)Nc1cccc(-c2ccc3nncn3c2)c1	x	6.6%	x	x	x	2.0
COc1cc(C(=O)OCCNC(=O)c2cccnc2)cc(OC)c1OC	u	8.7%	x	14.0%	x	-3.8
O=C1/C(=C/c2cccs2)Cc2ccccc21	7.9%	-7.4%	-0.9%	24.5%	-18.6%	4.4
Cc1ccccc1NC(=S)N/N=C1\CC(C)(C)Oc2ccc(O)cc21	39.8µM*	-19.3%	u	u	35.5µM*	-18.2
Nc1c2c(nc3ccc(Br)cc13)N(Cc1ccccc1)CC2	u	-17.2%	-11.3%	3.6%	u	-3.3
Cc1ccccc1-c1nsc(SCC(=O)NCc2ccc3c(c2)OCO3)n1	-16.6%	u	-2.8%	-6.6%	35.5µM*	6.4
CCOc1cc(C(=O)NCCc2sc(-c3ccc(F)cc3)nc2C)cc(OCC)c1OCC	-22.7%	x	-9.4%	4.7%[57 µM]	19.8%[59 µM]	x
COc1cccc(-c2nnn(CC(=O)N3CCC(C)CC3)n2)c1	1.0%	-6.7%	7.1%	44.6%	-0.7%[59 µM]	-2.4
Cc1ccccc1-n1c(N)cc(=O)[nH]c1=S	-11.7%	-3.9%	-0.9%	1.7%	-14.9%[59 µM]	x
COc1ccc(N2CCN(Cc3nc4c(c(=O)n(C)c(=O)n4C)n3CCc3ccccc3)CC2)cc1	-18.8%	-13.9%	-3.1%	3.2%	7.94µM*	0.0
CC(=O)N1CCOc2ccc(S(=O)(=O)NCc3ccc(F)cc3)cc21	-31.5%	u	-31.4%	47.4%	23.8%[59 µM]	u
O=C(CCSc1ccc(Cl)cc1)c1ccco1	26.5%	u	9.3%	65.7%	-2.6%[2.33 µM]	10.7
CCc1nn2c(=O)cc(COc3ccc(NC(=O)c4ccco4)cc3)nc2s1	u	26.7µM*	-16.3%	17.7%	-17.4%	1.4
CCN(CC)C(=O)CC(c1ccc(F)cc1)c1ccco1 (stereo not drawn)	-6.7%	-17.2%	-25.8%	20.4%	14.1µM*	-11.0
Cc1c(NC(=S)N/N=C/c2ccc(O)cc2)c(=O)n(-c2ccccc2)n1C	-17.8%	-3.1%	3.8%	32.7%	4.0%	x
COc1ccc2[nH]c3c(c2c1)CCN1C(=O)C(CC(=O)NCCc2ccccn2)C[C@H](C(=O)N2CCOCC2)[C@@]31CCC1CCCC1 (stereo partly drawn)	u	29.9µM*	x	19.5%	x	-27.2
CCN(CC)CCn1c(=S)[nH]c2cc(Cl)ccc2c1=O	-21.2%	-14.3%	-36.0%	24.4%	u	x
Cc1noc(C)c1COc1ccc(C(=O)NCC(c2c(F)cccc2Cl)N(C)C)cc1 (stereo not drawn)	-9.0%	-3.3%	1.2%	21.9%	-43.5%	-3.0
COc1ccc(CNS(=O)(=O)NCc2ccc(OC)c(OC)c2)cc1OC	2.8%	-2.5%	0.1%	16.0%	-0.2%	6.8
CN(Cc1ccccn1)C(=O)CC1C(=O)NCCN1Cc1cccc(Oc2ccccc2)c1 (stereo not drawn)	-14.6%	-30.1%	-31.5%	12.0%	44.7µM*	-0.6
O=C(N/N=C/c1ccc([N+](=O)[O-])o1)c1cc2ccccc2o1	-35.2%	-11.2%	-36.5%	2.6%[57 µM]	50.1µM*	-19.6
CC(=O)N[C@H](C(=O)O)C(C)(C)SN=O	x	x	x	x	6.8%[12.7 µM]	x
Cc1cccc(N2CCN(C(=O)CCC(=O)N3CC(C)Oc4ccc(C)cc43)CC2C)c1 (stereo not drawn)	u	-7.2%	u	-10.3%	44.7µM*	5.9
COCCNC(=O)C1Cc2cc(S(=O)(=O)N3CCCC3)ccc2N1C(C)=O (stereo not drawn)	-2.8%	-13.9%	2.0%	43.4%	-3.0%	-6.1
O=C1COc2ccc(S(=O)(=O)CCC(=O)N3CCN(c4cccc(C(F)(F)F)c4)CC3)cc2N1	-25.5%	-12.2%	-20.0%	28.1%	52.1%	-1.4
SMILES	JMJD2A Tudor	PLK1 PBD inh	BAZ2B block	HP1b chromo inh	G9a block	PI5P4K alpha inh
C=CC[n+]1c(/C=C/c2ccc(OC(C)=O)c(OC)c2)ccc2ccccc21	1.7%	-2.2%	-7.1%	39.1%	79.4µM*	-5.9
C=CCNC(=O)COC(=O)c1ccc(Cl)c(S(=O)(=O)N(Cc2ccccc2)c2ccccc2)c1	-22.7%	-1.7%	2.7%	35.1%	31.6µM*	0.0
Cc1ccc(Nc2c(-c3ccc(C)o3)nc3cccc(C)n23)cc1	44.7µM*	x	25.1µM*	u	17.8µM*	x
CCc1nn(CC(=O)N2CCN(c3cccc(Cl)c3)CC2)c(=O)c2cc3sccc3n12	5.1%	x	-2.1%	31.8%	0.7%[59 µM]	x
N=C1/C(=C\c2ccc(OC(=O)c3ccc(F)cc3)cc2)C(=O)N=C2SC(N3CCOCC3)=NN12	1.9%	u	44.7µM*	39.5%	-9.5%	-9.6
O=C1c2ccccc2C(=O)N1CCSc1n[nH]c(=S)s1	17.8µM*	-13.7%	u	u	1.26µM*	-76.9*
CCc1ccc(OCCCCCn2ccnc2)cc1	2.51µM*	1.3%	50.1µM*	56.2µM*	10µM*	1.7
COc1ccc(NC(=O)CN2C(=O)NC(c3ccccc3)(c3ccccc3)C2=O)cc1OC	u	-6.3%	-27.5%	-2.8%	u	2.7
COC(=O)c1ccc(CNC(=O)CSc2nc3ccccc3[nH]2)cc1	2.5%	-14.1%	-2.1%	19.7%	39.8µM*	-1.1
COc1ccc(OC)c(-c2c3c([nH]c(=S)c2C#N)CCCC3)c1	-31.7%	26.7µM*	u	8.9%	u	-58.2*
CCOC(=O)c1c(NC(=O)CSc2nc(-c3ccc(OC)cc3)cc(C(F)(F)F)n2)sc(C)c1C	-20.3%	x	-8.7%	-18.9%	4.47µM*	x
CCCCNS(=O)(=O)CCNCc1ccc(OC)cc1	-26.7%	-3.8%	x	35.1%	x	1.7
O=[N+]([O-])c1cc(-c2nc(-c3ccccc3)no2)ccc1NC1CCCC1	-19.9%	x	u	23.0%	-11.3%[59 µM]	x
COc1cccc(-c2cnc(C(O)c3ccc(C)c(F)c3)[nH]2)c1 (stereo not drawn)	x	4.6%	x	x	x	-0.1
Cc1ccccc1C(=O)NC(=S)Nc1ccccc1C(=O)O	-10.5%	-23.7%	-19.4%	-19.8%	20µM*	-1.2
O=C(/C=C/c1ccccc1[N+](=O)[O-])c1ccc(F)cc1	-2.8%	-13.1%	-15.6%	6.2%	39.8µM*	3.1
O=C(Cn1nc(C(=O)O)c2ccccc2c1=O)NCC1CCCO1 (stereo not drawn)	-4.4%	-11.4%	3.0%	11.3%	70.8µM*	-5.1
Cc1ccc(S(=O)(=O)N2[C@@H](c3ccc(Br)cc3)C(C(=O)O)=CC[C@H]2c2ccc(Cl)cc2)cc1	-11.6%	26.7µM*	x	1.2%	x	-5.6
Cc1ccc(C(=O)Nc2ncccc2O)o1	3.55µM*	-3.6%	u	-17.0%	6.0%[12.7 µM]	2.7
Cc1nn(C)cc1-c1n[nH]c(=S)n1-c1ccc(Cl)cc1	3.16µM*	-11.1%	-9.5%	-13.8%	5.62µM*	7.3
O=[N+]([O-])c1cc(Cl)c2cccnc2c1O	20µM*	-3.4%	17.8µM*	u	35.5µM*	-2.2
